Reference: PubChem BioAssay AID2551 (National Center for Advancing Translational Sciences (NCATS), 2010)
Screen size: about 310,000 compounds; about 17,000 (5.5%) were called active. Inconclusive results (about 11%) are left out. Calls come from the whole dose curve; as a rule, active = well fitted inhibition curve with a large enough effect; inconclusive = small, poorly fitted or top-dose-only effect, or effect the other way; inactive = no such curve, though single readings can be large or run the other way. What follows is part of a selection rich in actives, with near analogues and random picks from the rest.

molecular target: Nuclear receptor ROR-gamma (Mus musculus) (UniProt P51450); assay: qHTS for inhibitors of ROR gamma transcriptional activity; conditions: Drosophila S2 Gal4-RORgamma UAS-luciferase reporter, 20 h; series mostly up to 53.6 µM; activity change, negative = inhibition: at the top concentration; note: nearly all actives have a fitted effect of over 60% in size
Sequence (P51450 whole entry, looked up, the tested form may be a part): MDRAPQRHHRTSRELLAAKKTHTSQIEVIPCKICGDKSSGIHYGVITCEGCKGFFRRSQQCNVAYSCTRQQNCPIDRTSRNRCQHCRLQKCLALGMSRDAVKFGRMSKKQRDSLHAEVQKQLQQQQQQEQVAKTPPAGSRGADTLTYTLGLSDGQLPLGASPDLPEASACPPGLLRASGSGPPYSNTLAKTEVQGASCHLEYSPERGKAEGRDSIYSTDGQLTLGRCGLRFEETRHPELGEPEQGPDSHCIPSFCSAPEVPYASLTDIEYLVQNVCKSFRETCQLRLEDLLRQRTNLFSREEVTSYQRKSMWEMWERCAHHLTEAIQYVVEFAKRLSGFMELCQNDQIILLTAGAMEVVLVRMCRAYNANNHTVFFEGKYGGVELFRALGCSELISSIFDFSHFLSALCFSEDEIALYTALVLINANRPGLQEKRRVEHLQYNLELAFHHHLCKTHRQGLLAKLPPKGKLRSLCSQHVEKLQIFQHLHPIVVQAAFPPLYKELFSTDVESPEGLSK
Excerpt: NIH Molecular Libraries Probe Production Network [MLPCN] NIH Chemical Genomics Center [NCGC] MLPCN Grant: R03 DA026211-01 Assay Provider: Dan Littman, New York University Assay Overview: The retinoic acid-related orphan receptor (ROR) gamma is a transcription factor that has a central role in the differentiation of Th17 cells, a subset of T helper cells that secrete the inflammatory cytokines IL-17, IL-17F, and IL-22. Th17 cells have been implicated in graft versus host disease, autoimmune disease and asthma. ROR gamma is induced in naive T helper cells in the presence of TGF-beta combined with IL-6, IL-21, or IL-23, and thereafter directs the expression of the Th17 lineage cytokines. To study the mechanism of action of ROR gamma, an insect cell-based assay was screened. This Drosophila Schneider cell line was stably transfected with two vectors: a gene expressing a fusion of the Gal4 DNA binding domain and ROR gamma transactivation domain under the control of the metallothionine promoter and a Photinus luciferase reporter regulated by the Gal4 binding site enhancer, UAS. […] Small molecule inhibitors of ROR gamma activity are detected by a decrease in luciferase reporter activity.
Assay Protocol Summary: For screening, 600 cells in 4 uL/well were dispensed into white solid 1536-well plates (Grenier) using a solenoid-based dispenser. Following transfer of 23 nL compound or DMSO vehicle by a pin tool, the plates were incubated 1 hr at ambient temperature, and 1 uL/well copper sulfate (700 uM final concentration) was added. The plates were centrifuged 15 s at 1000 RPM and incubated 20 hr at ambient temperature. After addition of 1.5 uL Photinus luciferase detection reagent, the plates were incubated 10 min at ambient temperature and then read by an ViewLux (Perkin Elmer) to detect luminescence. Keywords: NIH Roadmap, MLPCN, MLI, MLSMR, qHTS, NCGC, qHTS, nuclear hormone receptor, retinoic acid-related orphan receptor, ROR gamma
% is set by controls: 0 for no effect and ±100 for the full control effect; potency is the fitted concentration of half-maximal effect.

Compound | activity change, negative = inhibition | Potency
CN(CC(=O)Nc1ccccc1F)CC(=O)Nc1ccccc1Br | -44.8% (inactive) | 
CCOC(=O)c1ccc(N2C(=O)CC(Sc3nc(O)c(CC)c(=O)[nH]3)C2=O)cc1 (stereo unspecified) | -0.429% (inactive) | 
CSc1sc(C(=O)NNC(=O)c2ccc(Cl)cc2)c2c1C=CCC2 | -5.15% (inactive) | 
Cc1ccsc1/C=N/Nc1ccc(Cl)nn1 | -20.8% (inactive) | 
CCCc1cc(=O)oc2c(C)c(OC(C)C(=O)NCC(O)c3ccccc3)ccc12 (stereo unspecified) | 4.93% (inactive) | 
CC(C)CN(CC(C)C)C(=O)CN1c2cccc3cccc(c23)S1(=O)=O | 27% (inactive) | 
Cc1ccc(C)c(NC(=O)NNC(=O)c2ccc3ccccc3c2O)c1 | -19.3% (inactive) | 
CCCCNC(=O)c1c[nH]c2ccc(S(=O)(=O)Nc3ccc(OCC)cc3)cc2c1=O |  | 7.94 µM (active)
CSc1ccccc1NC(=O)Cc1ccc(Br)cc1 | -7.65% (inactive) | 
Cc1ccc(S(=O)(=O)NCc2ccc(C(=O)NC3CCC(C)CC3)cc2)cc1 (stereo unspecified) | -6.33% (inactive) | 
O=C(NCc1ccc2c(c1)OCO2)c1ccc2c(c1)C(=O)N(CC1CCCO1)C2=O (stereo unspecified) | 7.17% (inactive) | 
Cc1ccc(-c2nc(-c3ccncc3)no2)c(C)c1 | -32.9% (inactive) | 
O=C(Nc1cccc(Br)c1)c1ccc2snnc2c1 | 39.2% (inactive) | 
Cc1cc(C)cc(C(=O)OCC(=O)NCCNC(=O)COC(=O)c2cc(C)cc(C)c2)c1 |  | 0.0708 µM (active)
COCc1ccc(C(=O)NC2CC(C)(C)Cc3c2cnn3-c2ccc(C)cc2)o1 (stereo unspecified) | 40% (inactive) | 
CCN(CC(=O)Nc1cccc(S(N)(=O)=O)c1)Cc1nc2ccccc2c(=O)[nH]1 |  | 2.82 µM (active)
O=S(=O)(NCC1CC1)c1ccc(F)c(Cl)c1 | 18.8% (inactive) | 
Cc1c(NC(=O)CSc2cccc3cccnc23)c(=O)n(-c2ccccc2)n1C |  | 7.94 µM (active)
c1ccc(-n2nnnc2-c2cccnc2)cc1 | 3.95% (inactive) | 
CC(C)C(=O)NC(=S)Nc1ccccc1F |  | 7.08 µM (active)
CCC1C/C(=C/c2cccs2)C(=O)/C(=C/c2cccs2)C1 (stereo unspecified) | -10.2% (inactive) | 
Cc1cc(C)nc(N/N=C/c2c(CO)cnc(C)c2O)n1 | -28.5% (inactive) | 
CC(C)[C@@H](C(=O)O)N(Cc1cccc(CN([C@H](C(=O)O)C(C)C)S(C)(=O)=O)c1)S(C)(=O)=O | 0.567% (inactive) | 
COc1ccc(CNc2nc3c(c(=O)[nH]c(=O)n3C)n2Cc2ccccc2)cc1 | 8.46% (inactive) | 
CCCCOC(=O)c1[nH]c(C)c(C(=O)OC)c1C | 7.72% (inactive) | 
COCCCC1CCN(C(=O)C2CCC(=O)N(C3CCCCCC3)C2)CC1 (stereo unspecified) | 1.67% (inactive) | 

Compound | activity change, negative = inhibition | Potency
Fc1cc(F)c2nc(Nc3nc4c(F)cccc4s3)sc2c1 |  | 3.98 µM (active)
CCCNC(=O)c1c(N)n(-c2ccc(S(N)(=O)=O)cc2)c2nc3ccccc3nc12 |  | 12.6 µM (active)
CN(C)CCCn1c(SCc2ccc(Cl)cc2)nnc1-c1ccncc1 | 9.2% (inactive) | 
CSCCC(Nc1nc2ccccc2s1)C(=O)O (stereo unspecified) | -22.4% (inactive) | 
COc1ccc(NC(=O)CC(NC(C)c2ccccc2)C(=O)O)cc1 (stereo unspecified) | -12.4% (inactive) | 
COc1ccc(CC(=O)Nc2ccc(C(=O)NC(C)(C)C)cc2)cc1 | 6.08% (inactive) | 
Cc1ccc(S(=O)(=O)NCC2CCC(C(=O)N3CCOCC3)CC2)cc1 (stereo unspecified) | 1.41% (inactive) | 
COc1cccc(-c2nc3n(n2)C(c2ccccc2Cl)C(C(N)=O)=C(C)N3)c1 (stereo unspecified) | 10.2% (inactive) | 
Cc1ccc(S(=O)(=O)NNC(=O)Nc2cccc3ccccc23)cc1 | 2.09% (inactive) | 
Cn1cccc1/C=N/NC(=O)CNc1cccc2ccccc12 | 1.27% (inactive) | 
CCC(=O)NCCc1nc2ccccc2n1CC | -31.7% (inactive) | 
Cc1ccc(CN(Cc2cccnc2)C(=S)Nc2cc(Cl)ccc2C)cc1 |  | 3.16 µM (active)
CCn1ccnc1CNC(=O)CC1C(=O)NCCN1Cc1ccc(F)cc1Cl (stereo unspecified) | 8.52% (inactive) | 
CCCNC(=O)CCc1c(C)nc2c(c(C)nn2-c2ccc(C)cc2)c1C | -17.6% (inactive) | 
O=C(CCN1C(=O)C2C3CCC(C3)C2C1=O)Nc1ccc(Cl)cc1Cl (stereo unspecified) | 15% (inactive) | 
CCc1ccccc1N(CC(=O)NCC1CCCO1)C(=O)CCC(=O)Nc1nccs1 (stereo unspecified) | -8.86% (inactive) | 
CC1=C(C(N)=O)C(c2ccc3c(c2)OCO3)n2nc(-c3cccc(C)c3)nc2N1 (stereo unspecified) |  | 5.62 µM (active)
Cc1ccc(Nc2nc(N3CCOCC3)nc(N3CCOCC3)n2)cc1Cl | 3.19% (inactive) | 
CCOCc1nnc(NC(=O)CSc2ccc(C)cc2)s1 | -40.7% (inactive) | 
Cc1cc(-c2n[nH]c(=S)n2/N=C/C(Br)=C/c2ccccc2)n[nH]1 |  | 12.6 µM (active)
O=C(COC(=O)c1ccccc1)Nc1ccccc1Sc1ccccc1 | -2.28% (inactive) | 
CC(=O)c1c(N2CCN(c3ccc(F)cc3)CC2)nc(=S)n(-c2ccccc2)c1C |  | 14.1 µM (active)
Cc1cc(S(=O)(=O)Nc2ccc(C(=O)NCC(c3ccco3)N3CCCC3)cc2)ccc1F (stereo unspecified) | -3.88% (inactive) | 
CC(=O)N(Cc1cc(=O)[nH]c2ccccc12)c1ccc(C)cc1C | -16.6% (inactive) | 
O=C(CSc1nc2ccccc2s1)Nc1ccc(C(=O)O)cc1 | 12.8% (inactive) | 
COc1ccc(-c2ccc(CNCCCN3CCOCC3)o2)cc1Cl | -15.8% (inactive) | 

Compound | activity change, negative = inhibition | Potency
CCc1nc2ccccc2n(CCOCCOCCn2c(=O)c(CC)nc3ccccc32)c1=O | -24.8% (inactive) | 
CCOC(=O)CSc1nnc(-c2ccncc2)o1 | -10.8% (inactive) | 
CCOC(=O)c1c(NC(=S)NC(=O)c2ccco2)sc2c1CCCC2 |  | 3.16 µM (active)
CCOC(=O)c1sc(NC(=O)CCN2CCOCC2)c(C(=O)OCC)c1C | -25.6% (inactive) | 
Cc1cc(F)ccc1NC(=S)NCCc1ccccc1 |  | 5.62 µM (active)
CCOC(=O)c1cc(Sc2ccccc2N)cc(C(=O)OCC)n1 | 43.4% (inactive) | 
COc1ccc(CC(=O)NC2CCSc3ccccc32)cc1OC (stereo unspecified) | 7.66% (inactive) | 
COc1ccc(S(=O)(=O)N2CCOC2CNC(=O)C(=O)NCc2ccncc2)cc1OC (stereo unspecified) | -23.5% (inactive) | 
CCCc1nnc(SCC(=O)Nc2ccc(C(=O)OCC)cc2)o1 | -35.3% (inactive) | 
Cc1cc(NCc2ccco2)n2c(nc3ccccc32)c1C#N | 38.8% (inactive) | 
Cc1cc(Cl)ccc1OCCCC(=O)Nc1cccc(-n2cnnn2)c1 | 35% (inactive) | 
Cc1ccc(Cn2c(=N)c(S(=O)(=O)c3ccc(C)cc3)cc3c(=O)n4ccccc4nc32)cc1 | -23.8% (inactive) | 
COC(=O)C1(C)CC1(c1ccccc1)c1ccccc1 (stereo unspecified) | 28% (inactive) | 
COC(=O)C1=CN(c2ccc(F)c(F)c2)C=C(C(=O)OC)C1c1ccc([N+](=O)[O-])cc1 | -7.43% (inactive) | 
O=c1c(O)c(-c2ccc(O)cc2)oc2ccccc12 |  | 7.94 µM (active)
O=C(CCc1ccccc1F)N1CCN(c2ccccc2)CC1 | -19.2% (inactive) | 
Cc1ccc(OCC(=O)NNC(=S)NCc2ccccc2)cc1 |  | 1.26 µM (active)
Brc1ccccc1CN1CCC(Cc2ccccc2)CC1 | 15.2% (inactive) | 
COc1ccc(Cl)cc1C(=O)NNC(=S)NC1CCCC1 |  | 11.2 µM (active)
Cc1nc2cc(C(F)(F)F)ccc2n1CCNc1nc(-c2cc(Cl)c(N)c(Cl)c2)cs1 |  | 17.8 µM (active)
O=C(CSc1ccc(-c2ccco2)nn1)Nc1cccc(F)c1 | 27.3% (inactive) | 
Cc1ccccc1NC(=S)Nc1cccc([N+](=O)[O-])c1 | -34% (inactive) | 
NCCCCCC(=O)N/N=C/c1ccc2nccnc2c1 | -16.1% (inactive) | 
O=c1c2ccccc2nc2n1C1(CCCCC1)Cc1ccccc1-2 | 13.3% (inactive) | 
O=C(NCCCN1CCCCC1)C1CC(=O)N(CCc2ccccc2)C1 (stereo unspecified) | -16.4% (inactive) | 
CCCNC(=S)N1CCC(NC(=O)c2ccc(OC)cc2)CC1 | 25.5% (inactive) | 

Compound | activity change, negative = inhibition | Potency
Cc1ccc(S(=O)(=O)c2nnn3c2nc(N2CCN(c4ccccn4)CC2)c2ccccc23)cc1 | -12.8% (inactive) | 
O=C(NC1CCCC1)C(=O)c1c[nH]c2ccccc12 | -36.6% (inactive) | 
CC1CCC(NS(=O)(=O)c2ccc3c(c2)CC(=O)N3)CC1 (stereo unspecified) | 4.09% (inactive) | 
CC1CCN(CC(O)COc2ccc(C(=O)c3ccccc3)cc2)CC1 (stereo unspecified) | -4.49% (inactive) | 
CCOC(=O)CC1COCCN1C(=O)c1cc(COc2ccc(F)c(F)c2)on1 (stereo unspecified) | 39.5% (inactive) | 
O=C1NC(=O)C(c2ccc(Cl)cc2)N1 (stereo unspecified) | 1.34% (inactive) | 
O=C(CSc1ccc(-c2ccccn2)nn1)Nc1ccccc1 | -23.3% (inactive) | 
CN(CC1CCCO1)S(=O)(=O)c1ccc(C(=O)Nc2ccc(F)cc2)cc1 (stereo unspecified) | 17.2% (inactive) | 
CC(C)CNC(=O)C(=O)NCc1ccccc1 | -0.503% (inactive) | 
COc1ccc(CNC(=O)[C@H](Cc2c[nH]c3ccccc23)NC(C)=O)cc1OC | -14.9% (inactive) | 
O=C1CSC(=S)N1c1ccc(Cl)c(Cl)c1 | -1.7% (inactive) | 
CC(C)=N/N=C1/NC(=O)C(Cc2ccccc2)S1 (stereo unspecified) |  | 2.51 µM (active)
NC(=O)C1CCN(C(=O)c2ccc3c(=O)n(Cc4cccc(Br)c4)c(=S)[nH]c3c2)CC1 | 5.31% (inactive) | 
O=C1/C(=C/c2ccc3c(c2)OCO3)CCC/C1=C\c1ccc2c(c1)OCO2 |  | 11.2 µM (active)
Cc1[nH]c2ccccc2c1/C=N\NC(=O)Cn1nnc(-c2ccccc2)n1 | 7.95% [at 10 µM] (inactive) | 
COc1ccc(C(=O)O/N=C(\N)Cc2ccc(Cl)cc2Cl)cc1OC |  | 15.8 µM (active)
CC(C)(C)NS(=O)(=O)c1ccc(NC(=O)C2CCCO2)cc1 (stereo unspecified) | 1.02% (inactive) | 
CC(C)(C)c1ccc(CN2C(=O)c3ccccc3S2(=O)=O)cc1 | 22.5% (inactive) | 
CC1CCCC(C)N1CCCNC(=O)c1cc2c(=O)n(C)c3ccccc3c2n1C (stereo unspecified) | 2.79% (inactive) | 
Cn1nnc(NC(=O)CSc2ncn[nH]2)n1 | 24.3% (inactive) | 
Brc1ccccc1C1N=C(c2ccccc2)NO1 (stereo unspecified) | 2.38% (inactive) | 
Cc1cccc(NC(=S)NC(=O)c2ccc(Br)o2)c1 |  | 2.82 µM (active)
Cc1ccc(C(=O)CCC(=O)N(C)CC(=O)Nc2c(Cl)cccc2Cl)cc1 | 9.26% (inactive) | 
